# Changes are numbered by the printed parent chain.
# B1: ACGCCCCA (ssRNA)
# RNA 1: GAGUUCUACAGUCCGACGAUCCCAACACGCCCCACACCUGGAAUUCUCGGGUGCCAA
# RNA 2: UGGAGUGUGACAAUGGUGUUUG
# DNA 1: GATCGTCGGACTGTAGAACTC
# DNA 2: TTGGCACCCGAGAATTCCA
# modifications: constant regions annealed to DNA blockers; guide miR-122 5' phosphate
# B2: ACACCTTA (ssRNA)
# RNA 1: B1 RNA 1 with G29A, C32U, C33U
# RNA 2: UGGAGUGUGACAAUGGUGUUUG
# DNA 1: GATCGTCGGACTGTAGAACTC
# DNA 2: TTGGCACCCGAGAATTCCA
# modifications: constant regions annealed to DNA blockers; guide miR-122 5' phosphate
# B3: ACATTTTA (ssRNA)
# RNA 1: B1 RNA 1 with G29A, C30U, C31U, C32U, C33U
# RNA 2: UGGAGUGUGACAAUGGUGUUUG
# DNA 1: GATCGTCGGACTGTAGAACTC
# DNA 2: TTGGCACCCGAGAATTCCA
# modifications: constant regions annealed to DNA blockers; guide miR-122 5' phosphate
# B4: GTGTCCCA (ssRNA)
# RNA 1: B1 RNA 1 with A27G, C28U, C30U
# RNA 2: UGGAGUGUGACAAUGGUGUUUG
# DNA 1: GATCGTCGGACTGTAGAACTC
# DNA 2: TTGGCACCCGAGAATTCCA
# modifications: constant regions annealed to DNA blockers; guide miR-122 5' phosphate
# B5: GTGCTTCG (ssRNA)
# RNA 1: B1 RNA 1 with A27G, C28U, C31U, C32U, A34G
# RNA 2: UGGAGUGUGACAAUGGUGUUUG
# DNA 1: GATCGTCGGACTGTAGAACTC
# DNA 2: TTGGCACCCGAGAATTCCA
# modifications: constant regions annealed to DNA blockers; guide miR-122 5' phosphate
# B6: GCGCCTCA (ssRNA)
# RNA 1: B1 RNA 1 with A27G, C32U
# RNA 2: UGGAGUGUGACAAUGGUGUUUG
# DNA 1: GATCGTCGGACTGTAGAACTC
# DNA 2: TTGGCACCCGAGAATTCCA
# modifications: constant regions annealed to DNA blockers; guide miR-122 5' phosphate
# B7: GCGTTTCA (ssRNA)
# RNA 1: B1 RNA 1 with A27G, C30U, C31U, C32U
# RNA 2: UGGAGUGUGACAAUGGUGUUUG
# DNA 1: GATCGTCGGACTGTAGAACTC
# DNA 2: TTGGCACCCGAGAATTCCA
# modifications: constant regions annealed to DNA blockers; guide miR-122 5' phosphate
# B8: GCACCTTA (ssRNA)
# RNA 1: B1 RNA 1 with A27G, G29A, C32U, C33U
# RNA 2: UGGAGUGUGACAAUGGUGUUUG
# DNA 1: GATCGTCGGACTGTAGAACTC
# DNA 2: TTGGCACCCGAGAATTCCA
# modifications: constant regions annealed to DNA blockers; guide miR-122 5' phosphate
# B9: ACGTCCCA (ssRNA)
# RNA 1: B1 RNA 1 with C30U
# RNA 2: UGGAGUGUGACAAUGGUGUUUG
# DNA 1: GATCGTCGGACTGTAGAACTC
# DNA 2: TTGGCACCCGAGAATTCCA
# modifications: constant regions annealed to DNA blockers; guide miR-122 5' phosphate
# B10: GCGCCTTA (ssRNA)
# RNA 1: B1 RNA 1 with A27G, C32U, C33U
# RNA 2: UGGAGUGUGACAAUGGUGUUUG
# DNA 1: GATCGTCGGACTGTAGAACTC
# DNA 2: TTGGCACCCGAGAATTCCA
# modifications: constant regions annealed to DNA blockers; guide miR-122 5' phosphate
# B11: GCACCCCG (ssRNA)
# RNA 1: B1 RNA 1 with A27G, G29A, A34G
# RNA 2: UGGAGUGUGACAAUGGUGUUUG
# DNA 1: GATCGTCGGACTGTAGAACTC
# DNA 2: TTGGCACCCGAGAATTCCA
# modifications: constant regions annealed to DNA blockers; guide miR-122 5' phosphate
# B12: GCGCTCCG (ssRNA)
# RNA 1: B1 RNA 1 with A27G, C31U, A34G
# RNA 2: UGGAGUGUGACAAUGGUGUUUG
# DNA 1: GATCGTCGGACTGTAGAACTC
# DNA 2: TTGGCACCCGAGAATTCCA
# modifications: constant regions annealed to DNA blockers; guide miR-122 5' phosphate
# B13: GTGCCTTA (ssRNA)
# RNA 1: B1 RNA 1 with A27G, C28U, C32U, C33U
# RNA 2: UGGAGUGUGACAAUGGUGUUUG
# DNA 1: GATCGTCGGACTGTAGAACTC
# DNA 2: TTGGCACCCGAGAATTCCA
# modifications: constant regions annealed to DNA blockers; guide miR-122 5' phosphate
# B14: ATATTCCA (ssRNA)
# RNA 1: B1 RNA 1 with C28U, G29A, C30U, C31U
# RNA 2: UGGAGUGUGACAAUGGUGUUUG
# DNA 1: GATCGTCGGACTGTAGAACTC
# DNA 2: TTGGCACCCGAGAATTCCA
# modifications: constant regions annealed to DNA blockers; guide miR-122 5' phosphate
# B15: GCGTCCCA (ssRNA)
# RNA 1: B1 RNA 1 with A27G, C30U
# RNA 2: UGGAGUGUGACAAUGGUGUUUG
# DNA 1: GATCGTCGGACTGTAGAACTC
# DNA 2: TTGGCACCCGAGAATTCCA
# modifications: constant regions annealed to DNA blockers; guide miR-122 5' phosphate
# B16: GCGCTCCA (ssRNA)
# RNA 1: B1 RNA 1 with A27G, C31U
# RNA 2: UGGAGUGUGACAAUGGUGUUUG
# DNA 1: GATCGTCGGACTGTAGAACTC
# DNA 2: TTGGCACCCGAGAATTCCA
# modifications: constant regions annealed to DNA blockers; guide miR-122 5' phosphate
# B17: GTACCTCA (ssRNA)
# RNA 1: B1 RNA 1 with A27G, C28U, G29A, C32U
# RNA 2: UGGAGUGUGACAAUGGUGUUUG
# DNA 1: GATCGTCGGACTGTAGAACTC
# DNA 2: TTGGCACCCGAGAATTCCA
# modifications: constant regions annealed to DNA blockers; guide miR-122 5' phosphate
# B18: ATGTCTTA (ssRNA)
# RNA 1: B1 RNA 1 with C28U, C30U, C32U, C33U
# RNA 2: UGGAGUGUGACAAUGGUGUUUG
# DNA 1: GATCGTCGGACTGTAGAACTC
# DNA 2: TTGGCACCCGAGAATTCCA
# modifications: constant regions annealed to DNA blockers; guide miR-122 5' phosphate
# B19: ACACCCCG (ssRNA)
# RNA 1: B1 RNA 1 with G29A, A34G
# RNA 2: UGGAGUGUGACAAUGGUGUUUG
# DNA 1: GATCGTCGGACTGTAGAACTC
# DNA 2: TTGGCACCCGAGAATTCCA
# modifications: constant regions annealed to DNA blockers; guide miR-122 5' phosphate
# Biological target: AGO2 WT (phosphosite mutant background) (Homo sapiens, UniProt Q9UKV8 1-859, S387D;S824A;S828D;S831D;S834A)
# Sequence (Q9UKV8 whole entry S387D/S824A/S828D/S831D/S834A): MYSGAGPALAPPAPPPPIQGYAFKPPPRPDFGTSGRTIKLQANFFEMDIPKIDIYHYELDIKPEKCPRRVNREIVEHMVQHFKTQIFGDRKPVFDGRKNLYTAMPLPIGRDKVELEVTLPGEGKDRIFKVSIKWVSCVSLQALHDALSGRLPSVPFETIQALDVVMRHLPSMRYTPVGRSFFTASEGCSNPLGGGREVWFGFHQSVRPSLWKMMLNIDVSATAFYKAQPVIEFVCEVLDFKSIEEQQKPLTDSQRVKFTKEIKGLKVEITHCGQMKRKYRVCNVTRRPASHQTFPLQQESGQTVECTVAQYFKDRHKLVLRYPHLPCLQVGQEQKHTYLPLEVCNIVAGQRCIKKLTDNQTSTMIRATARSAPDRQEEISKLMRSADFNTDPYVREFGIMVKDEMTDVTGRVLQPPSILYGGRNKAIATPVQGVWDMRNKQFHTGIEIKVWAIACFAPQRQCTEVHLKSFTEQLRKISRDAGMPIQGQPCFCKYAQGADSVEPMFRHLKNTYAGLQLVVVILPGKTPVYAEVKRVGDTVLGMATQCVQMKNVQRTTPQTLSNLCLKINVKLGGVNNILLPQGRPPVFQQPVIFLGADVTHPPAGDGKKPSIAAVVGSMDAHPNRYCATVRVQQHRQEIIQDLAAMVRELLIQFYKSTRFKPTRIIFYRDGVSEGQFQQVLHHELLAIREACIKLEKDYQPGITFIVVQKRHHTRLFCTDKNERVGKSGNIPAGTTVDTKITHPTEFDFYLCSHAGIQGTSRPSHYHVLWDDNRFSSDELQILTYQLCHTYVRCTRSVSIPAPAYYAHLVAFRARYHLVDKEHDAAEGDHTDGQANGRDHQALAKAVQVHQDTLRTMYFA
# Assay: RNA Bind-n-Seq (nitrocellulose filter binding and sequencing); miR-122 guide loaded in AGO2; 60 min incubation; 30 mM Tris pH 8.0, 100 mM potassium acetate, 2 mM magnesium acetate, 0.5 mM TCEP, 0.005% NP-40, 0.01 mg/ml yeast tRNA; 3 nM AGO2-miR-122, 100 nM RNA library; 60; high values mean tight binding
# Conditions: protein: recombinant; tags: His6 (N-terminal, pFastBac HTA)
# How it was run: (§1)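 His-tagged AGO2 was expressed in Sf9 insect cells by baculovirus, loaded with a synthetic guide RNA, and purified by Ni-NTA and a biotinylated capture oligo. Bound RNA was extracted, reverse-transcribed, barcode-amplified and Illumina-sequenced. Fold enrichment is each sequence's read fraction divided by its input-library read fraction.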
row,Binder,binding signal
1,B1,0.123 fold enrichment over input
2,B2,0.164 fold enrichment over input
3,B3,0.122 fold enrichment over input
4,B4,0.125 fold enrichment over input
5,B5,0.127 fold enrichment over input
6,B6,0.131 fold enrichment over input
7,B7,0.125 fold enrichment over input
8,B8,0.132 fold enrichment over input
9,B9,0.127 fold enrichment over input
10,B10,0.125 fold enrichment over input
11,B11,0.129 fold enrichment over input
12,B12,1.39 fold enrichment over input
13,B13,0.126 fold enrichment over input
14,B14,0.121 fold enrichment over input
15,B15,0.126 fold enrichment over input
16,B16,1.63 fold enrichment over input
17,B17,0.149 fold enrichment over input
18,B18,0.142 fold enrichment over input
19,B19,0.152 fold enrichment over input

# Biological target: AGO2 L192P (Homo sapiens, UniProt Q9UKV8 1-859, L192P;S387D;S824A;S828D;S831D;S834A)
# Sequence (Q9UKV8 whole entry L192P/S387D/S824A/S828D/S831D/S834A): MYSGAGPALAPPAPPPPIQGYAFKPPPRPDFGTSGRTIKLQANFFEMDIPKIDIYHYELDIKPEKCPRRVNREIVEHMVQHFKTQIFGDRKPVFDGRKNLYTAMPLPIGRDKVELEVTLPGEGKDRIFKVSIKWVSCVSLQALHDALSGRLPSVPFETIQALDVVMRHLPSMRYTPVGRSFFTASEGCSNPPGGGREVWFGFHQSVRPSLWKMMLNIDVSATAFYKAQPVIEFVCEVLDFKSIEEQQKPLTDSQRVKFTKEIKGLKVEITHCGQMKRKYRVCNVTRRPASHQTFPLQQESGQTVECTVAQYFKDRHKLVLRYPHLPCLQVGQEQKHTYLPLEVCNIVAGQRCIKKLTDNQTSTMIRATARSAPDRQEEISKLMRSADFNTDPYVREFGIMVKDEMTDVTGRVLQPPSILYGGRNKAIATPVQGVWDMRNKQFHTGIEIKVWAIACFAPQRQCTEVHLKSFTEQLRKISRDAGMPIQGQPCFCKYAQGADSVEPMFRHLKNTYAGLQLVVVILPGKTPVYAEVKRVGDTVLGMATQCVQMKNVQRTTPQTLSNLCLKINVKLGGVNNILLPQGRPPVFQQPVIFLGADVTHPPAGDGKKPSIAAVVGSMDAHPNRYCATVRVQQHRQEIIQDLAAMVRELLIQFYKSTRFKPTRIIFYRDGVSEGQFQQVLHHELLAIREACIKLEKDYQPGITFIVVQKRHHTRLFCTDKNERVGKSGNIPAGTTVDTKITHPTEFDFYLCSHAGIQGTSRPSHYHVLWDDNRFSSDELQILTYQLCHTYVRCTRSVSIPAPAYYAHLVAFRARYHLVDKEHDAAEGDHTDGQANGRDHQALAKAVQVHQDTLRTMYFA
# Assay: as above
# Conditions: protein: recombinant; tags: His6 (N-terminal, pFastBac HTA)
# How it was run: as §1
row,Binder,binding signal
1,B1,0.538 fold enrichment over input
2,B2,0.755 fold enrichment over input
3,B3,0.534 fold enrichment over input
4,B4,0.479 fold enrichment over input
5,B5,0.455 fold enrichment over input
6,B6,0.523 fold enrichment over input
7,B7,0.513 fold enrichment over input
8,B8,0.59 fold enrichment over input
9,B9,0.569 fold enrichment over input
10,B10,0.5 fold enrichment over input
11,B11,0.455 fold enrichment over input
12,B12,3.09 fold enrichment over input
13,B13,0.555 fold enrichment over input
14,B14,0.564 fold enrichment over input
15,B15,0.51 fold enrichment over input
16,B16,3.25 fold enrichment over input
17,B17,0.573 fold enrichment over input
18,B18,0.569 fold enrichment over input
19,B19,0.517 fold enrichment over input

# Biological target: AGO2 A367P (Homo sapiens, UniProt Q9UKV8 1-859, A367P;S387D;S824A;S828D;S831D;S834A)
# Sequence (Q9UKV8 whole entry A367P/S387D/S824A/S828D/S831D/S834A): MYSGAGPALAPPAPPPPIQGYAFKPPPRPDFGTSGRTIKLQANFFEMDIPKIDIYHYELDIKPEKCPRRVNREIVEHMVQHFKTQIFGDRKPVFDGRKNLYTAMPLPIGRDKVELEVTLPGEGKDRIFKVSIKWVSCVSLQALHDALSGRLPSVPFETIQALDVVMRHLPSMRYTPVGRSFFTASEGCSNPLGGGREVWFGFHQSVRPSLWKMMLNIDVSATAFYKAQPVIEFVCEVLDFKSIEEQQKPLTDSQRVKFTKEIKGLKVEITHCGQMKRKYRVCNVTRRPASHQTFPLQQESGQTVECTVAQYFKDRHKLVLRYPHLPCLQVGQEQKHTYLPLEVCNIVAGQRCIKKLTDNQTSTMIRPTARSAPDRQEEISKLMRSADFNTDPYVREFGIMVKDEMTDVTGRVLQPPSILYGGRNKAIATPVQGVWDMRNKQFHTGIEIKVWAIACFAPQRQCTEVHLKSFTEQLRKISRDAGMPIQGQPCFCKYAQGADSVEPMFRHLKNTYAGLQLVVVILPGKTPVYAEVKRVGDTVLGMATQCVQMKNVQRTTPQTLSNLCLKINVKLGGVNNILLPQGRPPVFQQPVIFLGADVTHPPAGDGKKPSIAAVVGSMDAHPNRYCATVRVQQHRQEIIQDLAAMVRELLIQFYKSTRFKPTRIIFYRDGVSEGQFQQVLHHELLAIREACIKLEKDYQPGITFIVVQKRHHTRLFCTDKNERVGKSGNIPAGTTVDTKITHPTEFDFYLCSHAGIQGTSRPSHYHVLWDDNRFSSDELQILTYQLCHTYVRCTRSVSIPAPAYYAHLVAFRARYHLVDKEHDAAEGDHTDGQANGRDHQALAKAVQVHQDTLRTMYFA
# Assay: as above
# Conditions: protein: recombinant; tags: His6 (N-terminal, pFastBac HTA)
# How it was run: as §1
row,Binder,binding signal
1,B1,0.215 fold enrichment over input
2,B2,0.475 fold enrichment over input
3,B3,0.209 fold enrichment over input
4,B4,0.249 fold enrichment over input
5,B5,0.192 fold enrichment over input
6,B6,0.233 fold enrichment over input
7,B7,0.227 fold enrichment over input
8,B8,0.307 fold enrichment over input
9,B9,0.255 fold enrichment over input
10,B10,0.194 fold enrichment over input
11,B11,0.21 fold enrichment over input
12,B12,4.35 fold enrichment over input
13,B13,0.217 fold enrichment over input
14,B14,0.22 fold enrichment over input
15,B15,0.215 fold enrichment over input
16,B16,2.69 fold enrichment over input
17,B17,0.44 fold enrichment over input
18,B18,0.399 fold enrichment over input
19,B19,0.259 fold enrichment over input

# Biological target: AGO2 T357M (Homo sapiens, UniProt Q9UKV8 1-859, T357M;S387D;S824A;S828D;S831D;S834A)
# Sequence (Q9UKV8 whole entry T357M/S387D/S824A/S828D/S831D/S834A): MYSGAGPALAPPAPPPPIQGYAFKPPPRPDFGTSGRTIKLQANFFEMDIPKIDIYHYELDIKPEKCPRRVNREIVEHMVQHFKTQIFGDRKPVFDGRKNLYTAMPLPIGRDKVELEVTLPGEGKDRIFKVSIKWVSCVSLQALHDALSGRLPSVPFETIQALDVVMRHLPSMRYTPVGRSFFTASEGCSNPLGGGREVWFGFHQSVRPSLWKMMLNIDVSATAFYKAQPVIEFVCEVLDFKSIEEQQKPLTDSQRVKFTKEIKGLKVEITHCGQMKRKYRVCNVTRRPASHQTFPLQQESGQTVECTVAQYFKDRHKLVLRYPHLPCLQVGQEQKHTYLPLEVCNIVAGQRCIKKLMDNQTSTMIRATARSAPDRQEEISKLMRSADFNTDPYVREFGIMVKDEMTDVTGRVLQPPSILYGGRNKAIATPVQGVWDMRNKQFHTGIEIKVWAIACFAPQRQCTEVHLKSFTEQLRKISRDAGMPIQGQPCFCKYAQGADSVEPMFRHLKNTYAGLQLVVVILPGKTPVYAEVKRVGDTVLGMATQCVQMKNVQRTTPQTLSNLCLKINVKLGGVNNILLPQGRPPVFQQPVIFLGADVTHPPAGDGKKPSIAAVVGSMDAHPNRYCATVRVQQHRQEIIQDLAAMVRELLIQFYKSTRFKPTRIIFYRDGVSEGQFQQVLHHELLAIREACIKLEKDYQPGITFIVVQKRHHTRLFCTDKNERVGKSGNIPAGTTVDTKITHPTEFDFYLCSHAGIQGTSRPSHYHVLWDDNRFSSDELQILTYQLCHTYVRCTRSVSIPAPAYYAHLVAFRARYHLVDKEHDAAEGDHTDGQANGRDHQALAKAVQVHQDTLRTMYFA
# Assay: as above
# Conditions: protein: recombinant; tags: His6 (N-terminal, pFastBac HTA)
# How it was run: as §1
row,Binder,binding signal
1,B1,0.719 fold enrichment over input
2,B2,0.721 fold enrichment over input
3,B3,0.598 fold enrichment over input
4,B4,0.602 fold enrichment over input
5,B5,0.624 fold enrichment over input
6,B6,0.741 fold enrichment over input
7,B7,0.632 fold enrichment over input
8,B8,0.657 fold enrichment over input
9,B9,0.637 fold enrichment over input
10,B10,0.763 fold enrichment over input
11,B11,0.634 fold enrichment over input
12,B12,0.905 fold enrichment over input
13,B13,0.801 fold enrichment over input
14,B14,0.646 fold enrichment over input
15,B15,0.751 fold enrichment over input
16,B16,1.03 fold enrichment over input
17,B17,0.601 fold enrichment over input
18,B18,0.646 fold enrichment over input
19,B19,0.517 fold enrichment over input

# Biological target: AGO2 F182del (Homo sapiens, UniProt Q9UKV8 1-859, S387D;S824A;S828D;S831D;S834A;del182-182)
# Sequence (Q9UKV8 other isoform, or with tags, fused parts or gaps S387D;S824A;S828D;S831D;S834A;del182-182): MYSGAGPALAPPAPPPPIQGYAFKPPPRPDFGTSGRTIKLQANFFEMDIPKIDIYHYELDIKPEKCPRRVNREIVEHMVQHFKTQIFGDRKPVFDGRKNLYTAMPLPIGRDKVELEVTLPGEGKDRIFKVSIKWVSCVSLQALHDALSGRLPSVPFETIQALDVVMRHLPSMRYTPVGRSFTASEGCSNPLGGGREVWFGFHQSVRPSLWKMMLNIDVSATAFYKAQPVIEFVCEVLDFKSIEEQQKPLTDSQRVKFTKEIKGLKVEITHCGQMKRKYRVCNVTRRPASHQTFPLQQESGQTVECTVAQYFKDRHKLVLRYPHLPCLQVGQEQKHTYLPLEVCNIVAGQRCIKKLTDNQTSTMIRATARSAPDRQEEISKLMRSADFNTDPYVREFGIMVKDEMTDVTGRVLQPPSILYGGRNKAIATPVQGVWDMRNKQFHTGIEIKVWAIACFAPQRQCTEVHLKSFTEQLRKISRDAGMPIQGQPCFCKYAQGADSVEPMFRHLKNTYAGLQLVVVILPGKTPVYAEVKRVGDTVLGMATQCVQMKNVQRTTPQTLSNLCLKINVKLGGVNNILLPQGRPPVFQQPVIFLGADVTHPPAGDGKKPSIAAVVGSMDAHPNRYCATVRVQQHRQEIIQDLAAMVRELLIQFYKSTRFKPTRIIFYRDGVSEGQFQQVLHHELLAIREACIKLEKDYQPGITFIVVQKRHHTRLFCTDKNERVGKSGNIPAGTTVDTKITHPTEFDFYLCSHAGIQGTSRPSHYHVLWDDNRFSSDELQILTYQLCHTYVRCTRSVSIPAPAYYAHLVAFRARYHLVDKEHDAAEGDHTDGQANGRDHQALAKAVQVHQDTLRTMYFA
# Assay: as above
# Conditions: protein: recombinant; tags: His6 (N-terminal, pFastBac HTA)
# How it was run: as §1
row,Binder,binding signal
1,B1,0.236 fold enrichment over input
2,B2,1.89 fold enrichment over input
3,B3,0.359 fold enrichment over input
4,B4,0.268 fold enrichment over input
5,B6,0.304 fold enrichment over input
6,B7,0.326 fold enrichment over input
7,B8,0.717 fold enrichment over input
8,B9,0.446 fold enrichment over input
9,B11,0.203 fold enrichment over input
10,B12,7.66 fold enrichment over input
11,B14,0.372 fold enrichment over input
12,B15,0.169 fold enrichment over input
13,B16,6.7 fold enrichment over input
14,B17,1.57 fold enrichment over input
15,B18,0.57 fold enrichment over input
16,B19,0.82 fold enrichment over input

# Source: article PMC12529666, “Dysregulation of AGO2-miRNA dynamics underlies the AGO2-associated Lessel–Kreienkamp syndrome”
